# According to the supplement of paper PMC6089552:
# In all, about 3,200 compounds went through this assay and about 300 (9.4%) showed activity. Shown is part of a subset that was picked to be rich in actives. A number with no mark means an inactive call.
# System: A673/TR/shEF
# Experiment: cell viability (LOESS-normalised, relative to median of negative controls) (log2 ratio); higher = more viable cells (less compound effect), active = hit call of the paper (over 3 MAD below the median)
# Settings: treatment time: 72 h
# How it was run: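 Doxycycline, present or absent from 24 h before compounds, was used to induce EWS-FLI1 shRNA knockdown in A673/TR/shEF Ewing sarcoma cells at 1,500 per well in 384-well plates. Cells then received library compounds at two or more concentrations, or DMSO controls, for three days. Viability was measured by CellTiter-Glo luminescence on an Envision reader, and per-plate LOESS correction, division by the negative-control median and log2 transformation followed.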
# [1] = 0.25 µM, library screen: screen2, EWS-FLI1 expression: high (no doxycycline)
# [2] = 0.25 µM, library screen: screen2, EWS-FLI1 expression: low (doxycycline-induced shRNA knockdown)
# [3] = 2.5 µM, library screen: screen2, EWS-FLI1 expression: high (no doxycycline)
# [4] = 2.5 µM, library screen: screen2, EWS-FLI1 expression: low (doxycycline-induced shRNA knockdown)
# [5] = 0.25 µM, library screen: screen1, EWS-FLI1 expression: high (no doxycycline)
# [6] = 0.25 µM, library screen: screen1, EWS-FLI1 expression: low (doxycycline-induced shRNA knockdown)
# [7] = 2.5 µM, library screen: screen1, EWS-FLI1 expression: high (no doxycycline)
# [8] = 2.5 µM, library screen: screen1, EWS-FLI1 expression: low (doxycycline-induced shRNA knockdown)
# [9] = 0.103 µM, library screen: screen3, EWS-FLI1 expression: high (no doxycycline)
# [10] = 0.103 µM, library screen: screen3, EWS-FLI1 expression: low (doxycycline-induced shRNA knockdown)
# [11] = 0.308 µM, library screen: screen3, EWS-FLI1 expression: high (no doxycycline)
# [12] = 0.308 µM, library screen: screen3, EWS-FLI1 expression: low (doxycycline-induced shRNA knockdown)
# [13] = 0.926 µM, library screen: screen3, EWS-FLI1 expression: high (no doxycycline)
# [14] = 0.926 µM, library screen: screen3, EWS-FLI1 expression: low (doxycycline-induced shRNA knockdown)
# [15] = 2.8 µM, library screen: screen3, EWS-FLI1 expression: high (no doxycycline)
# [16] = 2.8 µM, library screen: screen3, EWS-FLI1 expression: low (doxycycline-induced shRNA knockdown)
# [17] = 8.3 µM, library screen: screen3, EWS-FLI1 expression: high (no doxycycline)
# [18] = 8.3 µM, library screen: screen3, EWS-FLI1 expression: low (doxycycline-induced shRNA knockdown)
# [19] = 25 µM, library screen: screen3, EWS-FLI1 expression: high (no doxycycline)
# [20] = 25 µM, library screen: screen3, EWS-FLI1 expression: low (doxycycline-induced shRNA knockdown)
compound,measurement,setting,value
CCCCCCCCCCCCCCC[C@@H](O)[C@H](CO)NC(C)=O,cell viability (log2),[1],0.176
same,cell viability (log2),[2],0.139
same,cell viability (log2),[3],0.0603
same,cell viability (log2),[4],0.124
NC(=S)c1ccc[n+]([C@@H]2O[C@H](COP(=O)(O)OP(=O)(O)OC[C@H]3O[C@@H](n4cnc5c(N)ncnc54)[C@H](OP(=O)(O)O)[C@@H]3O)[C@@H](O)[C@H]2[O-])c1,cell viability (log2),[1],0.209
same,cell viability (log2),[2],0.145
same,cell viability (log2),[3],0.254
same,cell viability (log2),[4],0.143
Clc1ccc(CN2CCN(Cc3c[nH]c4ccccc34)CC2)cc1,cell viability (log2),[5],0.142
same,cell viability (log2),[6],0.175
same,cell viability (log2),[7],0.152
same,cell viability (log2),[8],0.116
COc1ccc2c(c1)OCC(=Cc1ccc(OC)c(O)c1)C2=O,cell viability (log2),[5],0.111
same,cell viability (log2),[6],0.0739
same,cell viability (log2),[7],0.125
same,cell viability (log2),[8],0.0254
CCOC(=O)C1=C(C)NC2=C(C(=O)CC(C)(C)C2)C1c1coc2ccccc2c1=O (stereo not drawn),cell viability (log2),[5],0.113
same,cell viability (log2),[6],0.123
same,cell viability (log2),[7],0.0647
same,cell viability (log2),[8],0.0912
COc1ccc(CNS(=O)(=O)c2ccc(NC(C)=O)cc2)cc1,cell viability (log2),[5],0.136
same,cell viability (log2),[6],0.114
same,cell viability (log2),[7],0.073
same,cell viability (log2),[8],0.0317
CC(=O)O[C@@H]1CC2C(C)(C)CCC[C@]2(C)C2CC[C@]3(C)C(=CC(=O)O[C@H]3c3ccoc3)[C@@]21C (stereo partly drawn),cell viability (log2),[5],0.0969
same,cell viability (log2),[6],0.0706
same,cell viability (log2),[7],0.0583
same,cell viability (log2),[8],0.123
CC1=C(C(=O)OC2CCCC2)C(c2coc3ccccc3c2=O)C2=C(CCCC2=O)N1 (stereo not drawn),cell viability (log2),[5],0.0306
same,cell viability (log2),[6],0.112
same,cell viability (log2),[7],0.0744
same,cell viability (log2),[8],0.0338
Cc1cc(=O)c2c(o1)-c1c(cc(O)c(O)c1C(=O)O)OC2,cell viability (log2),[5],0.0145
same,cell viability (log2),[6],0.0255
same,cell viability (log2),[7],0.0451
same,cell viability (log2),[8],0.0692
N[C@@H](CCC(=O)O)C(=O)O,cell viability (log2),[1],0.193
same,cell viability (log2),[2],0.073
same,cell viability (log2),[3],0.108
same,cell viability (log2),[4],0.15
N[C@@H](CC(=O)O)C(=O)O,cell viability (log2),[1],-0.146 (active)
same,cell viability (log2),[2],0.087
same,cell viability (log2),[3],0.0127
same,cell viability (log2),[4],0.00419
N[C@H](CO)C(=O)O,cell viability (log2),[1],0.128
same,cell viability (log2),[2],0.103
same,cell viability (log2),[3],0.162
same,cell viability (log2),[4],0.112
CNc1ccccc1C(=O)N1CCc2c([nH]c3ccccc23)C1=O,cell viability (log2),[5],0.0191
same,cell viability (log2),[6],-0.0744
same,cell viability (log2),[7],0.0945
same,cell viability (log2),[8],0.0188
COC1[C@H](O)[C@@H](O)C(O)[C@H](O)[C@H]1O (stereo partly drawn),cell viability (log2),[5],0.0827
same,cell viability (log2),[6],0.0562
same,cell viability (log2),[7],0.177
same,cell viability (log2),[8],0.115
CC(=O)O[C@H]1CC[C@]2(C)[C@H]3C(=O)C=C4[C@@H]5C[C@@](C)(C(=O)O)CC[C@]5(C)CC[C@@]4(C)[C@]3(C)CC[C@H]2C1(C)C,cell viability (log2),[5],0.0602
same,cell viability (log2),[6],0.011
same,cell viability (log2),[7],0.129
same,cell viability (log2),[8],0.0507
CO[C@@H](C(=O)N1Cc2[nH]nc(NC(=O)c3ccc(N4CCN(C)CC4)cc3)c2C1)c1ccccc1,cell viability (log2),[9],-0.25 (active)
same,cell viability (log2),[10],0.0472
same,cell viability (log2),[11],-0.418 (active)
same,cell viability (log2),[12],-0.0579
same,cell viability (log2),[13],-0.596 (active)
same,cell viability (log2),[14],-0.134 (active)
same,cell viability (log2),[15],-0.679 (active)
same,cell viability (log2),[16],-0.355 (active)
same,cell viability (log2),[17],-0.794 (active)
same,cell viability (log2),[18],-0.46 (active)
same,cell viability (log2),[19],-1.13 (active)
same,cell viability (log2),[20],-1.21 (active)
O=C(Nc1cccc(C(=O)Nc2ccc(S(=O)(=O)O)c3cc(S(=O)(=O)O)cc(S(=O)(=O)O)c23)c1)Nc1cccc(C(=O)Nc2ccc(S(=O)(=O)O)c3cc(S(=O)(=O)O)cc(S(=O)(=O)O)c23)c1,cell viability (log2),[1],0.11
same,cell viability (log2),[2],0.117
same,cell viability (log2),[3],0.167
same,cell viability (log2),[4],0.0855
O=C(Nc1cc(C(=O)Nc2ccc(S(=O)(=O)O)c(S(=O)(=O)O)c2)cc(C(=O)Nc2ccc(S(=O)(=O)O)c(S(=O)(=O)O)c2)c1)Nc1cc(C(=O)Nc2ccc(S(=O)(=O)O)c(S(=O)(=O)O)c2)cc(C(=O)Nc2ccc(S(=O)(=O)O)c(S(=O)(=O)O)c2)c1,cell viability (log2),[1],0.215
same,cell viability (log2),[2],0.101
same,cell viability (log2),[3],0.0469
same,cell viability (log2),[4],0.125
Cc1ccc(C(=O)Nc2ccc(S(=O)(=O)O)c3cc(S(=O)(=O)O)cc(S(=O)(=O)O)c23)cc1NC(=O)c1cccc(NC(=O)Nc2cccc(C(=O)Nc3cc(C(=O)Nc4ccc(S(=O)(=O)O)c5cc(S(=O)(=O)O)cc(S(=O)(=O)O)c45)ccc3C)c2)c1,cell viability (log2),[5],0.152
same,cell viability (log2),[6],0.0138
same,cell viability (log2),[1],-2.98 (active)
same,cell viability (log2),[2],-2.91 (active)
same,cell viability (log2),[7],0.0749
same,cell viability (log2),[8],0.0704
same,cell viability (log2),[3],-3.46 (active)
same,cell viability (log2),[4],-3.2 (active)
OCCN(C(=S)Nc1ccc2nccnc2c1)c1ccccc1,cell viability (log2),[5],0.0686
same,cell viability (log2),[6],0.0667
same,cell viability (log2),[7],0.0818
same,cell viability (log2),[8],0.102
CC12CCC3c4ccc(OC(=O)c5ccccc5)cc4CCC3C1CCC2=O (stereo not drawn),cell viability (log2),[5],-0.000312
same,cell viability (log2),[6],0.0356
same,cell viability (log2),[7],0.0819
same,cell viability (log2),[8],0.000425
Cc1cc(OC(=O)c2c(C)cc(O)cc2O)cc(O)c1C(=O)O,cell viability (log2),[5],0.0848
same,cell viability (log2),[6],-0.00358
same,cell viability (log2),[7],0.0665
same,cell viability (log2),[8],0.0394
CCCCC1C(=O)N(c2ccccc2)N(c2ccc(O)cc2)C1=O (stereo not drawn),cell viability (log2),[5],0.139
same,cell viability (log2),[6],0.0945
same,cell viability (log2),[7],-0.129 (active)
same,cell viability (log2),[8],0.2
CCCCC1C(=O)N(c2ccccc2)N(c2ccccc2)C1=O,cell viability (log2),[9],0.0537
same,cell viability (log2),[10],0.0214
same,cell viability (log2),[5],0.128
same,cell viability (log2),[6],0.109
same,cell viability (log2),[1],0.0899
same,cell viability (log2),[2],0.0435
same,cell viability (log2),[11],0.172
same,cell viability (log2),[12],0.159
same,cell viability (log2),[13],0.0763
same,cell viability (log2),[14],0.0956
same,cell viability (log2),[7],0.118
same,cell viability (log2),[8],0.1
same,cell viability (log2),[3],0.084
same,cell viability (log2),[4],0.0326
same,cell viability (log2),[15],0.137
same,cell viability (log2),[16],0.112
same,cell viability (log2),[17],0.169
same,cell viability (log2),[18],0.123
same,cell viability (log2),[19],0.117
same,cell viability (log2),[20],0.141
O=C1C(CC[S+]([O-])c2ccccc2)C(=O)N(c2ccccc2)N1c1ccccc1 (stereo not drawn),cell viability (log2),[5],0.123
same,cell viability (log2),[6],0.158
same,cell viability (log2),[7],0.184
same,cell viability (log2),[8],0.139
